Screen size: about 330,000 compounds; about 4,600 (1.4%) were called active. This is one part of a sample in which actives are shown more often than they occur.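 Rule for the calls: active = inhibition of 40% or more at the single tested concentration; inactive = the rest.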
Assay: wild-type TIM10 yeast growth inhibition – luminescence, uHTS, counter-screen for tim10-1 yeast inhibitor project, primary screen (AID 463195);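 note: wild-type TIM10 isogenic control strain grown at permissive 25 °C; 0% = DMSO yeast wells and 100% = minimal medium wells without yeast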
Details: S. cerevisiae TIM10 strain growth, BacTiter-Glo luminescence, 24 h; at 10 µM; hits give high values
For `COc1cc(NS(=O)(=O)c2ccc3ccccc3c2)c2ncccc2c1`, the inhibition was 9.71% (inactive).
With `CCn1c(C)cc(=O)cc1-c1ccc(Cl)cc1` the inhibition was -2.03% (inactive).
In the case of `NS(=O)(=O)c1ccc(NC(=S)NC(=O)c2cccc(Br)c2)cc1`, the inhibition is reported as 19.3% (inactive).
For `COC(=O)c1ccc(CNC(=O)c2ccc(S(=O)(=O)N3CCCCCC3)cc2)cc1`, the inhibition was -4.47% (inactive).
With `CN(C)CCN(C(=O)CN1C(=O)c2ccccc2C1=O)c1nc2cc3c(cc2s1)OCCO3` the inhibition was -5.86% (inactive).
With `O=C(NCc1ccc2c(c1)OCO2)c1sccc1Br` the inhibition was 9.81% (inactive).
With `CC(=NCc1ccc2c(c1)OCO2)C1=C(O)c2ccccc2C1=O` the inhibition was 70.5% (active).
With `N/C(=N/O)c1cccn1Cc1ccccc1[N+](=O)[O-]` the inhibition was -10.5% (inactive).
In the case of `C/C(Cc1ccccc1)=N\NC(=O)CNC(=O)c1ccccc1Cl`, the inhibition is reported as -5.47% (inactive).
For `CCOc1ccc2nc(N3CCCN(C(=O)Nc4ccccc4C)CC3)c(C#N)cc2c1`, the inhibition was 2.29% (inactive).
With `OC(c1ccccc1)c1nccn1Cc1ccccc1` (stereo not drawn) the inhibition was 8.31% (inactive).
With `CCc1ccc2nc(N(CCCN(C)C)C(=O)c3ccc4c(c3)OCCO4)sc2c1` the inhibition was 13.5% (inactive).
With `COc1ccc(N2C(=O)C(CC(=O)Nc3ccc(F)cc3)N(CCc3cccs3)C2=O)cc1` (stereo not drawn) the inhibition was 27.1% (inactive).
With `CC(=O)c1ccc(Oc2cc(C)nc(-n3nc(C)cc3C)n2)cc1` the inhibition was 17.9% (inactive).
With `COc1ccc(-n2cnc3cc(NCc4ccco4)ccc32)cc1` the inhibition was 35.3% (inactive).
For `COC(=O)c1cccc(N2C(=O)C3C4C=CC(CC4)C3C2=O)c1` (stereo not drawn), the inhibition was -2.62% (inactive).
With `CC1=C(C(=O)Nc2cc(C)ccn2)C(c2cnn(C)c2)C2=C(CC(c3ccccc3)CC2=O)N1` (stereo not drawn) the inhibition was 6.51% (inactive).
For `CCN(CC)C(=O)c1sc2nc(-c3ccccc3)ccc2c1N`, the inhibition was 18.6% (inactive).
In the case of `COc1ccc(-c2n[nH]c(C)c2-c2ccccc2OC)c(O)c1`, the inhibition is reported as 25.2% (inactive).
For `COc1ccccc1OCCC(=O)OCC(=O)NCc1ccccc1`, the inhibition was 9.81% (inactive).
In the case of `N/C(=N\OC(=O)c1cc(-c2ccccc2)nc2ccccc12)c1ccncc1`, the inhibition is reported as 61.8% (active).
In the case of `COc1cccc(CNC(=O)CCC2CCCN(C(=O)c3ccoc3C)C2)c1` (stereo not drawn), the inhibition is reported as 10.1% (inactive).
For `O=c1c2c(-c3ccccc3)ccnc2[nH]n1-c1ccccc1`, the inhibition was -17.3% (inactive).
For `COc1ccc(NC(=O)ON=C2c3ccccc3-c3ccccc32)cc1`, the inhibition was 8.51% (inactive).
For `O=C(CNC(=O)c1ccccc1Br)NNC(=O)c1cccs1`, the inhibition was 3.43% (inactive).
In the case of `Cc1cccc(C)c1NC(=O)CSc1nnc(-c2ccccc2)n1Cc1ccc2c(c1)OCO2`, the inhibition is reported as -0.243% (inactive).
With `Cc1ccc(S(=O)(=O)/N=C(/NC(=S)Nc2c(C)n(C)n(-c3ccccc3)c2=O)c2ccccc2)cc1` the inhibition was 2.05% (inactive).
For `O=C(NCCc1ccc(F)cc1)c1ccc(S(=O)(=O)N2CCCCC2)cc1`, the inhibition was 41.7% (active).
In the case of `O=C(/C=C/c1ccc(Cl)cc1Cl)c1cccnc1`, the inhibition is reported as 8.99% (inactive).
In the case of `Cc1cccc(-n2c(C)cc(/C=N/NC(N)=S)c2C)c1`, the inhibition is reported as -24.1% (inactive).
In the case of `CCOC(=O)CSc1nc2ccc(C)cc2n2cnnc12`, the inhibition is reported as 3.21% (inactive).
For `OC(c1ccccc1)C(CN1CCOCC1)c1ccccc1` (stereo not drawn), the inhibition was 3.43% (inactive).
In the case of `CN(CC(=O)Nc1cccc(F)c1)C(=O)CC1CCCC1`, the inhibition is reported as 7.55% (inactive).
In the case of `CC1(C)CC(CCC(=O)Nc2ccccc2Cl)C(=O)O1` (stereo not drawn), the inhibition is reported as 1.62% (inactive).
For `C=CCn1c2ccccc2c2nnc(SCc3[nH]c(=O)[nH]c3C(=O)CCCCC(=O)OCC)nc21`, the inhibition was 2.76% (inactive).
With `CS(=O)(=O)N1CCN(CC(=O)NC2CCCC2)CC1` the inhibition was 1.42% (inactive).
For `COCC1CCCN(Cc2cn[nH]c2-c2cc3ccccc3o2)C1` (stereo not drawn), the inhibition was -1.56% (inactive).
For `C=CCn1c(C2CC(=O)N(c3ccc(C)cc3)C2)nc2ccccc21` (stereo not drawn), the inhibition was 0.772% (inactive).
For `COc1ccc(C(=O)Nc2ccccc2C(=O)N/N=C/c2ccc(O)c(OC)c2)cc1`, the inhibition was 93.2% (active).
With `O=C(N/N=C/c1cccc(OCc2ccccc2)c1)c1ccc(Br)o1` the inhibition was 26.3% (inactive).
For `COc1ccc(C(=O)N2CC3(C)CC2CC(C)(C)C3)cc1OC` (stereo not drawn), the inhibition was 9.33% (inactive).
With `O=C(NCCCCc1ccccc1)C1CC(c2ccc([N+](=O)[O-])cc2)=NO1` (stereo not drawn) the inhibition was -15.3% (inactive).
For `Cc1cc(C)n(-c2nc(SCC(=O)N3CCCC3)c3c4c(sc3n2)CCCC4)n1`, the inhibition was 47.4% (active).
With `C=CCC(CC=C)(C(N)=O)c1ccccc1` the inhibition was 1.01% (inactive).
In the case of `C[C@H](NC(=O)OC(C)(C)C)c1nnc(SCC(=O)Nc2ccc(Br)cc2)o1`, the inhibition is reported as 9.84% (inactive).
In the case of `O=C(Oc1ccc([N+](=O)[O-])cc1)c1ccc2ccccc2n1`, the inhibition is reported as 40.4% (active).
With `C[C@H](NC(=O)c1[nH]cnc1C(=O)Nc1nccs1)c1ccccc1` the inhibition was 6.5% (inactive).
With `O=[N+]([O-])c1ccc(C=Nc2ccc(Cl)cc2Cl)s1` the inhibition was 71.2% (active).
For `CCOC(=O)C1CN(S(=O)(=O)c2ccc(OC)cc2)c2cc(Cl)ccc2O1` (stereo not drawn), the inhibition was 15.1% (inactive).
In the case of `O=c1nc2s/c(=C\c3ccco3)c(=O)n2nc1Cc1ccccc1`, the inhibition is reported as 63.3% (active).
In the case of `Cc1cc(C)cc(NS(=O)(=O)Cc2ccccc2)c1`, the inhibition is reported as -1.77% (inactive).
For `O=[N+]([O-])c1ccc2c(c1)Nc1nc3ccccc3nc1N2`, the inhibition was 79.8% (active).
With `Cc1cc(C)c(C)c(S(=O)(=O)Nc2ccc(O)cc2)c1C` the inhibition was 11.4% (inactive).
In the case of `O=c1c(/C=N/O)coc2ccc(Cl)cc12`, the inhibition is reported as -3.79% (inactive).
In the case of `CCOC(=O)CNC(=O)CSc1ccc2nnc(-c3cccnc3)n2n1`, the inhibition is reported as -17.7% (inactive).
In the case of `Cc1cc(C)nc(S/C=C/C(=O)c2ccccc2)n1`, the inhibition is reported as 49% (active).
For `Cc1cc(C)cc(NC(=O)Cn2cnc3c(nnn3Cc3ccc(F)cc3)c2=O)c1`, the inhibition was -9.34% (inactive).
With `O=S(=O)(c1ccccc1)N1CCc2ccccc21` the inhibition was 2.66% (inactive).
With `CN(CC(=O)NCCc1ccccc1)S(=O)(=O)c1cnc[nH]1` the inhibition was -7.58% (inactive).
With `CN1CCC2(CC1)NC(=O)NC2=O` the inhibition was -10.9% (inactive).
For `Fc1ccccc1/C=C1\CCCC2=C1Nc1ncnn1C2c1ccccc1F` (stereo not drawn), the inhibition was 48.1% (active).
With `O=C1c2ccccc2S(=O)(=O)N1CC(O)Cn1c2ccccc2c2ccccc21` (stereo not drawn) the inhibition was 79.5% (active).
With `COc1ccc(-c2oc3ncnc(NCCCO)c3c2-c2ccc(OC)cc2)cc1` the inhibition was 17.8% (inactive).

From PubChem BioAssay AID463195 (Sanford-Burnham Center for Chemical Genomics, 2010)
